PubChem BioAssay AID1962 (The Scripps Research Institute Molecular Screening Center, 2009)
The whole screen tested about 300,000 compounds, of which about 2,500 (0.83%) were called active. Only a selection was taken, and actives are over-represented in it overall. Unmarked numbers belong to inactive results.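 Rule for the calls: active = inhibition above the mean of all tested compounds plus 3 SD, set per screening campaign (cut at about 24% in these data); inactive = the rest.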

tested on: tRNA 2'-phosphotransferase TPT1 (Candida albicans SC5314); experiment: tRNA 2'-phosphotransferase blockers, C. albicans – biochemical, fluorescence polarization, primary screen (AID 1962); details: recombinant caTPT1, FP RNA substrate dephosphorylation; at 5 µM; stronger effect = higher value;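 note: plate controls were DMSO alone for no effect and ferristatin control at 100 nM for full effect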

Structure (SMILES) | inhibition
CCOc1ccc2c(=O)c(-c3ccc4c(c3)OCCCO4)c(C)oc2c1 | 2.18%
O=C(O)c1ccc2c(c1)C(=O)N(c1ccc(/C=C/C(=O)c3ccccc3)cc1)C2=O | 17.6%
CN1C(=O)/C(=C/c2ccco2)SC1=Nc1cccc(C(=O)O)c1 | -0.91%
Cc1sc2nc(CSCC(=O)Nc3c(Cl)cccc3Cl)[nH]c(=O)c2c1C | 17.1%
CC(=O)Oc1ccc(N(C(C)=O)S(=O)(=O)c2ccc3ccccc3c2)cc1Br | -2.05%
COc1ccccc1-c1sc2ccccc2c1-c1ccc(C(C)=O)cc1 | -1.61%
O=C(CC12CC3CC(CC(C3)C1)C2)Nc1ccc2c(c1)COC2=O | -3.75%
CN=c1scc(-c2cc(OC)ccc2OC)n1/N=C/c1c(C)[nH]c2ccccc12 | 62.6% (active)
CCC(c1nnnn1Cc1ccco1)N(CCc1ccccc1)Cc1cc2ccc(OC)cc2[nH]c1=O (stereo not given) | -2.34%
C/C(=C/C(=O)N1CCN(C)CC1)C(=O)O | 3.89%
CC1=CC2=NC(=O)/C(=C/c3coc4ccccc4c3=O)C(=N)N2O1 | 34.6% (active)
O=C(NCCS(=O)(=O)N1CCN(c2ccc(F)cc2)CC1)c1ccc2c(c1)OCO2 | -1.22%
Cc1cccc(NC(=O)c2cccc(S(=O)(=O)N3CCCC3)c2)n1 | -1.41%
COCCCn1c(SCc2cccc(OC)c2)nc2cc(OC)c(OC)cc2c1=N | -1.89%
CC(=O)N1c2ccccc2N(Cc2ccc([N+](=O)[O-])cc2)C(=O)C1(C)C | 9.11%
Cc1ccc(Cc2nc(-c3cccc(C)c3)no2)cc1 | 1.83%
Cc1nn2c(=O)cc(COC(=O)c3ccc(NC(=O)C(C)(C)C)cc3)nc2s1 | -2.53%
O=C(NCCCCCCNC(=O)NCc1ccco1)NCc1ccco1 | -3.7%
COCCCNC(=O)Cn1c(=O)n(Cc2ccccc2Cl)c(=O)c2cc(OC)c(OC)cc21 | 1.46%
COc1ccc(/C=C(/NC(=O)c2ccc(C)cc2)c2nc3ccccc3[nH]2)cc1OC | -0.67%
O=C(N/N=C/c1sc(N2CCCCC2)nc1-c1cccs1)c1cccnc1 | 61.1% (active)
CC1CCN(C(=O)c2ccc3c(=O)n4c(nc3c2)CCCCC4)CC1 | -0.96%
O=C1c2ccccc2NC(c2ccc(-c3cccc(Cl)c3)o2)N1O (stereo not given) | 2.03%
O=C(CC1CCCCC1)NCc1ccccc1 | -1.14%
O=C(/C=C/c1ccc(N2CCOCC2)cc1)c1ccccc1 | 84.1% (active)
